In article PMC4336329 (PLoS ONE, 2015):
Screen size: about 310,000 compounds; about 14,000 (4.5%) showed an effect of 50% or more. Effects have a minus sign here. The list comes from a sample in which strong results are over-represented; it also holds similar structures and randomly drawn compounds.

Biological target: human ether-à-go-go-related gene (hERG) potassium channel (human, UniProt Q12809)
Assay: primary screen, population patch clamp on CHO cells stably expressing hERG; higher = less effect of the substance
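Note: peak tail current of the secondary pulse compared with the same well before compound.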

Sequence of human ether-à-go-go-related gene (hERG) potassium channel (Q12809 whole entry, looked up): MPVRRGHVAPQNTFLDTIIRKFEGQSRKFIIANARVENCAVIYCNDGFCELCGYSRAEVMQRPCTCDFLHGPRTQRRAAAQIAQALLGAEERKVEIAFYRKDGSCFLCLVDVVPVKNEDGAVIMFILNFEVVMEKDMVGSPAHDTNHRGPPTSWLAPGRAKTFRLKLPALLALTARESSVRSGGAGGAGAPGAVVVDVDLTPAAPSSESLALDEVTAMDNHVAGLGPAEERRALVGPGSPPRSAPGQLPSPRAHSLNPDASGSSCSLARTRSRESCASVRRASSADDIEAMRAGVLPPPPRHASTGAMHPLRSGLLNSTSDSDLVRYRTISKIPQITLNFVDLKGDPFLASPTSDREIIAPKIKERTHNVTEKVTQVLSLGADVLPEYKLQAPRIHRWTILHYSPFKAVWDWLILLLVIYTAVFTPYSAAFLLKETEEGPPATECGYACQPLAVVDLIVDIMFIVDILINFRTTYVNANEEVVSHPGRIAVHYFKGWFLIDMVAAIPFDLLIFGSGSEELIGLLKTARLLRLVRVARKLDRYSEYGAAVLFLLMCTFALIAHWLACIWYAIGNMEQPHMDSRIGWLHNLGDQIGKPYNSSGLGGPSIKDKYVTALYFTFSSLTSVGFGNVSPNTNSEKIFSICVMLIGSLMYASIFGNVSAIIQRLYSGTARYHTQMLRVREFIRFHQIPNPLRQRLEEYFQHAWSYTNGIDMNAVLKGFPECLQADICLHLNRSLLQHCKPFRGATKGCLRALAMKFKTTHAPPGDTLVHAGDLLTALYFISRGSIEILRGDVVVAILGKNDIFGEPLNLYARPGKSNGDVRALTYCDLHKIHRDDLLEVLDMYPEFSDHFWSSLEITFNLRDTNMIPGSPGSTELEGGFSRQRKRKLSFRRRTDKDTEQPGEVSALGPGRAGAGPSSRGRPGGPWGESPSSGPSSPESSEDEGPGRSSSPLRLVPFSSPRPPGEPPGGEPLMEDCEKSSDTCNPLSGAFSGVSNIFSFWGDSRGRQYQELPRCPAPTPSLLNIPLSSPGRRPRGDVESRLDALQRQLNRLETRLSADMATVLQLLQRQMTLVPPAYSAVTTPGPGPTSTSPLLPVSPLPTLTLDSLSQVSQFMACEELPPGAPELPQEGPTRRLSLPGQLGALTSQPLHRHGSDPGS

SMILES	hERG current change (%, negative = inhibition) at 10uM [%]
CSC1=N/C(=C\c2c(F)cccc2Cl)C(=O)S1	-17.5
Cc1ccc(-c2nn3c(C)nnc3c3ccccc23)cc1S(=O)(=O)NCc1ccco1	-33.3
CCS(=O)(=O)N1CCCC(C(=O)NCCc2ccc(OC)c(OC)c2)C1 (stereo not drawn)	13.1
CCOC(=O)C1(CCOC)CCN(Cc2cnc(-c3cccc(C)c3)nc2)CC1	-5.81
O[C@@H]1CCCN2CCc3c([nH]c4ccccc34)[C@H]12	10.9
CCC(C)[C@H](N)c1nnc(SCC(=O)c2ccc(Cl)cc2)o1 (stereo partly drawn)	-52.5
Cc1ccc(-c2csc3ncnc(N4CCN(C(=O)c5ccccc5)CC4)c23)cc1	-30.5
CCOc1ccc(OCCCCN2CCCC2)cc1.O=C(O)C(=O)O	-12.2
COCCN1CCN(Cc2nc(C3(c4ccc(C)cc4)CCCC3)no2)CC1	-9.3
CCN1CCN(CCCNC(=O)c2ccc3c(c2)NC(=O)/C(=C\c2cccc(C)c2)S3)CC1	-38.6
CCCC(O)(CCN1CCOCC1)c1ccc(Br)cc1.Cl (stereo not drawn)	-20.7
Cc1cc(C(=O)OCn2nnc3ccccc3c2=O)c(C)o1	-6.92
COC(=O)c1cccc(NC(=O)CSc2nnc(C)n2C)c1	26
CCCSc1nc(C)c2cc(C)cc(C)c2n1	10.9
O=C(COC(=O)c1cc(Cl)ccc1O)NCCNC(=O)COC(=O)c1cc(Cl)ccc1O	21.4
COCCn1c(SCc2nnc(-c3ccc(OC)c(OC)c3)o2)nnc1-c1ccncc1	1.42
CO/N=C/c1ccc(N2CCN(C(=O)c3ccc(C)cc3)CC2)c([N+](=O)[O-])c1	-74.9
Cc1cccc(C(=O)NC2CCN(CC(=O)Nc3ccc4c(c3)OCO4)CC2)c1	-57.7
CCOc1ccc(C(=O)N2CCN(c3cccc(Cl)c3)CC2)cc1	-73.7
O=C(CCC1N=C2c3ccccc3N=C(SCc3ccc(F)cc3)N2C1=O)NCc1ccco1 (stereo not drawn)	-70.9
CC(=O)c1ccc(OCC(=O)N2CCN(S(=O)(=O)c3ccc(C)cc3C)CC2)cc1	-61.6

SMILES	hERG current change (%, negative = inhibition) at 10uM [%]
CCOC(=O)C1CCN(C(=O)c2ccc(OC)cc2OC)CC1	-25.5
O=C(CN1CCC(NC(=O)c2cccc(F)c2)CC1)Nc1ccc(Br)cc1	-73
CSc1ncc(Cl)c(C(=O)Nc2ccccc2C)n1	6.48
CCOC(=O)c1c(CSc2ccccc2)n(C)c2cc(Br)c(O)c(CN(C)C)c12	-68.5
CN(C)C(=O)c1noc2cc([N+](=O)[O-])ccc12	-12
CCCCn1nnc(NC(=O)c2ccc(-c3ccccc3[N+](=O)[O-])o2)n1	-14.2
O=C(COC(=O)CN1C(=O)C2CCCCC2C1=O)Nc1cc(S(=O)(=O)N2CCOCC2)ccc1Cl (stereo not drawn)	-12.6
c1ccc(CSc2nnc(-c3ccco3)n2Cc2ccccc2)cc1	-46
COc1cc(OC)cc(C(=O)N(Cc2cc3cc(C)ccc3[nH]c2=O)C(C)C)c1	-7.49
COc1ccc(O)c(-c2cn[nH]c2-c2cccs2)c1	7.6
CCN(CC)CCn1c(NC(=O)c2ccc(C)cc2)nc2ccccc21	-63.2
Cc1cc(Nc2ccc(C)c(C)c2)c2ccccc2n1	-66.9
O=C(Cc1ccccc1)N1CCN=C1SCc1cccc([N+](=O)[O-])c1	-22.6
O=[N+]([O-])c1cccc2c(Cl)ccnc12	-0.808
CCn1c(=O)c(C(=O)NNC(=O)c2ccccc2Cl)c(O)c2ccccc21	7.09
CC1(C)CC2CC(C)(CN2CC(O)COc2ccccc2)C1.O=C(O)C(=O)O (stereo not drawn)	-41.5
CC(=O)Nc1ccc(-c2sc(Nc3ccccc3)n[n+]2C)cc1.[Cl-]	27.5
CCOc1cc(CNCCCN2CCOCC2)cc(Cl)c1OCC(=O)NC(C)(C)C.Cl	5.38
COC/C=C/C1=CC2=CC(=O)C(C)(OC(=O)c3cnc4ccccc4n3)C(=O)C2=CN1CCOC (stereo not drawn)	13.3
CCOC(=O)CN(C(=O)CSc1nnc(C)n1-c1ccccc1)c1ccccc1	6.79
CC1(C)CC(NCCC(c2ccccc2)c2ccco2)CCO1 (stereo not drawn)	-52.5

SMILES	hERG current change (%, negative = inhibition) at 10uM [%]
O=C(CN1CCN(c2ccccc2F)CC1)c1ccc(O)cc1O	14.2
CC1(C)OCC(COC(=O)Nc2cccnc2)([N+](=O)[O-])CO1	23.8
Cc1ccc(-c2nn(-c3ccccc3Cl)cc2C(=O)NCC2CCCO2)cc1 (stereo not drawn)	-0.0276
COCCCn1c(N)c(C(=O)OC(C)COC)c2nc3ccccc3nc21 (stereo not drawn)	0.737
COc1ccc(CN(C(=O)CNC(=O)c2ccco2)C(C(=O)NC2CCCC2)c2ccco2)cc1 (stereo not drawn)	-15.9
COCCn1c(N)c(N(Cc2ccccc2)C(=O)c2ccc3ccccc3c2)c(=O)[nH]c1=O	7.55
O=c1[nH]c2ccccc2n1C1CCCCC1	-5.49
COc1ccc(N2CCN(c3ncnc4scc(-c5ccccc5)c34)CC2)cc1	18.6
O=C(c1cc(-c2ccc(Cl)cc2)n(-c2cc(Cl)ccc2Cl)n1)N1CCOCC1	-68.9
O=C(c1ccccc1)N1CCN(c2ccc(NCc3ccc4c(c3)OCO4)cc2)CC1	-12.2
Cc1ccc(C)c(NC(=S)N2CCN(c3cccc(C(F)(F)F)c3)CC2)c1	7.13
Cc1cc(C)n(C(=O)CSc2nc3ccccc3o2)n1	19.3
COc1ccccc1/C=C/C=N/NC(=O)c1cnccn1	13.5
COc1ccc(-c2[nH]c(-c3ccc(F)cc3)nc2SCC(=O)NCc2ccco2)cc1OC	18.8
Cc1cc(OCC#N)nc(N)n1	3.69
CC(C)Sc1nnc(-c2c[nH]c3ccccc23)n1C	1.3
CCOC(=O)C(NC(=O)c1cccnc1)(Nc1cccc(C)n1)C(F)(F)F (stereo not drawn)	1.24
CC(C)(C)C(=O)Nc1sc2c(c1C#N)CCN(Cc1ccccc1)C2.Cl	1.78
Cc1ccc(-n2c(C)nn(CCOc3ccccc3)c2=O)cc1	1.54
CCOc1ccccc1OCCN1CCC(Cc2ccccc2)CC1.O=C(O)C(=O)O	-67.4
COc1ccc(C(CNC(=O)Nc2ccc(Cl)cc2)N2CCN(C)CC2)cc1 (stereo not drawn)	-24.5
